MsrA inh: inhibits bovine methionine sulfoxide reductase A. inhibition, % at 15.5 µM. purified bovine MsrA, absorbance read-out. 360,000 compounds, 0.75% hits
MsrA act: bovine methionine sulfoxide reductase A activation. purified bovine MsrA, absorbance read-out. activation, % at 10.6 µM. 360,000 compounds, 0.3% hits. AID 602163; in the data active = activation above about 7.5%
ZTA DNA inh: ZTA (EBV) inhibition in EBNA-1 counter-screen; P03206; ZTA-DNA binding, fluorescence polarization; inhibition, % at 11 µM; 320,000 compounds, 0.15% hits; in the data active = inhibition above about 33%
Target sequence (P03206 whole entry, looked up): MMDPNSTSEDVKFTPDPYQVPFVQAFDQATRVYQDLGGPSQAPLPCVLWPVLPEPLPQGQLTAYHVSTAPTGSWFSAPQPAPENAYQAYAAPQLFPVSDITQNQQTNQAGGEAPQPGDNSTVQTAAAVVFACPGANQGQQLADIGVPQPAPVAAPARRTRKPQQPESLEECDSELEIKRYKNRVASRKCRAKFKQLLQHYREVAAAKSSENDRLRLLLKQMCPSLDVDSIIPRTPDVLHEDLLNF
PP5 primary: PP5 (human) phosphatase inhibition; P53041; purified PP5c, OMFP substrate fluorescence; inhibition, % at 6.7 µM; 320,000 compounds, 0.18% hits; AID 1987;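 active = inhibition above the campaign's mean inhibition across all tested compounds plus 3 SD, cut at about 9.5% in these data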
PP1 counter: blocks human PP1-alpha phosphatase, a PP5 counter-screen. purified PP1alpha, OMFP fluorescence. inhibition, % at 6.7 µM. P62136. 320,000 compounds, 0.9% hits;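 active = inhibition above the mean inhibition of all tested compounds plus 3 SD, computed separately for each screening campaign, cut at about 15% in these data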
Target sequence (P62136 whole entry, looked up): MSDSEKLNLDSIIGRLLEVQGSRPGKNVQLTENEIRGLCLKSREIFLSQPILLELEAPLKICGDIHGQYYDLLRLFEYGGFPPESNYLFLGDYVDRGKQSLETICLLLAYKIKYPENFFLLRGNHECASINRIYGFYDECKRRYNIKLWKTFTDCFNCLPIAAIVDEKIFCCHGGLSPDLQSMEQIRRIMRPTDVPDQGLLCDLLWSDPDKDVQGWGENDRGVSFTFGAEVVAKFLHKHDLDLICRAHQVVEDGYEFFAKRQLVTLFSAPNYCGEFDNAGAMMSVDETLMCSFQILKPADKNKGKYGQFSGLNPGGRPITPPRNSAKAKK
EBNA-1 inh: blocks EBNA-1 binding to DNA; EBNA-1 DNA binding, fluorescence polarization; inhibition, % at 14.8 µM; 300,000 compounds, 0.34% hits; in the data active = inhibition above about 28%
MsrA conf: confirmation of bovine MsrA inhibitors; 2,300 compounds, 41% hits; purified bovine MsrA, absorbance read-out; shares compounds with MsrA inh; inhibition, % at 15.5 µM;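 note: coupled to thioredoxin reductase with NADPH and selenocystamine and DMSO as substrate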
A number is an active result; 0 = inactive; - = no result given. Shown are actives, neighbours in structure and some others; about 2.3% of the full set was active somewhere. Cut-off read from the data, not from the text of the source, unless noted: active = inhibition above about 4.5%; inactive = the rest.

SMILES	MsrA inh	MsrA act	ZTA DNA inh	PP5 primary	PP1 counter	EBNA-1 inh	MsrA conf
O=C(NCc1cccnc1)c1ccc(=O)oc1	8.3	0	0	0	0	0	8.4
Cc1c(/C=N/Nc2ccc(F)cc2)c(O)n(C)c(=O)c1C#N	6.4	0	0	0	0	0	6.7
CC(=O)c1ccc2c(c1)C1C=CCC1C(C(=O)O)N2 (configuration not stated)	0	0	-	-	-	-	-
Cc1ccc(C)n1-n1c(C)nc2scc(-c3cccs3)c2c1=O	29	0	0	0	0	0	25
COC(=O)c1csc2c(C(F)(F)F)cc(N3CCN(C(=O)Nc4ccccc4)CC3)nc12	0	0	0	0	0	0	-
COCCCNc1nc2ccccc2nc1NS(=O)(=O)c1ccc(OC)cc1	0	0	0	0	0	0	-
Cc1ccccc1NC1=C/C(=N\S(=O)(=O)c2ccc(C(=O)O)cc2)c2ccccc2C1=O	19	0	57	0	0	0	21
O=C(Nc1ccccc1F)c1ccc([N+](=O)[O-])s1	0	0	0	0	0	0	-
COc1ccc(OC)c(NC(=O)c2ccc3c(c2)C(=O)N(CC2CCCO2)C3=O)c1 (configuration not stated)	0	0	0	0	0	0	-
Cn1c(SCC(=O)NCCc2ccccc2)ncc(C(=O)Nc2ccc(F)cc2)c1=O	0	0	0	0	0	0	-
Cc1ccc(C(=O)C2=C(O)C(=O)N(Cc3ccco3)C2c2ccc(N(C)C)cc2)o1 (configuration not stated)	0	0	0	0	0	0	-
COCCNC(=O)C(c1ccc(Cl)cc1)N(CCOC)C(=O)CCC(=O)Nc1nccs1 (configuration not stated)	0	0	0	0	0	0	-
Cc1ccc(-c2nn(-c3ccccc3)cc2/C=N/NC(=O)c2ccc(Br)o2)cc1	0	0	0	0	0	0	-
O=C(OCC(=O)N1CCN(C(=O)c2ccco2)CC1)c1ccccc1NCCO	4.7	0	0	0	0	0	0
O=C(NCCc1ccccc1)c1coc(=O)c(Br)c1	5.6	0	-	-	-	-	6.5
C(=C\c1ccco1)/c1nc2ccccc2[nH]1	5.6	0	0	0	0	0	4.9
COc1ccc(CNC(=O)C2CCN(C(=O)N(C)C)CC2)c(OC)c1	-	0	0	0	0	0	-
CNC(=O)C1CC(=O)N/C(=N/N=C(\C)c2cccs2)S1 (configuration not stated)	6.1	0	0	0	0	0	4.7
CCOC(=O)c1c(N=CN(C)C)c2cc([N+](=O)[O-])cnc2n1C	0	0	0	0	0	0	-
CCC1Sc2ccc(S(=O)(=O)CCC(=O)Nc3ccc(OC(F)(F)F)cc3)cc2NC1=O (configuration not stated)	0	0	0	0	0	0	-
O=C(NNC(=S)NC(=O)c1ccccc1[N+](=O)[O-])c1ccccc1Cl	0	0	0	0	0	0	-
O=C(N/N=C/c1ccc([N+](=O)[O-])cc1)c1cc(C2CC2)[nH]n1	5.3	0	0	0	0	0	5.3
COc1ccccc1N1CCN(C(=O)CCCn2nc(C)c([N+](=O)[O-])c2C)CC1	0	0	0	0	0	0	-
O=C(CSc1ccc(-c2nc3ccccc3[nH]2)cn1)N1CCN(C(=O)c2ccco2)CC1	5.1	0	0	0	0	0	0
CCN1CCN(c2ccc(S(=O)(=O)N3CCCCC3)cc2NC(=O)c2cc3ccccc3o2)CC1	0	0	0	0	0	0	-
SMILES	MsrA inh	MsrA act	ZTA DNA inh	PP5 primary	PP1 counter	EBNA-1 inh	MsrA conf
O=C(NCc1ccccc1)[C@@H]1CCCN1C(=O)[C@H]1CCCN1C(=O)c1ccccc1F	0	-	-	-	-	-	-
Oc1ccc(/C=N/Nc2ncc(Br)cn2)c(O)c1	6.0	0	0	0	0	0	5.2
O=C(Nc1nc2ccccc2n1Cc1ccc(Cl)cc1)c1ccco1	0	0	0	0	0	0	-
CCOc1cc(/C=C2/NC(=O)N(CC(=O)OC)C2=O)ccc1O	7.4	0	0	0	0	0	5.8
C(=C\c1ccccc1)/C=N/Nc1nncc(-c2ccccc2)n1	42.5	-	0	0	0	0	0
CCCCc1c(-c2ccccc2OC)ncn1Cc1ccc(OC)cc1	0	-	-	-	-	-	-
COc1cc(/C=N/N=C(\N)c2nonc2N)ccc1O	5.5	0	0	0	0	0	0
Cn1c(=NC(=O)c2ccco2)sc2ccccc21	7.5	0	0	0	0	0	5.6
CCOc1ccc(CCNC(=O)c2cccc(C#N)c2)cc1OCC	0	0	0	0	0	0	-
COc1ccc(OCC(O)CNC(=O)c2c(-c3ccccc3)noc2C)cc1 (configuration not stated)	0	0	0	0	0	0	-
CC1Cc2nc(SCC(=O)Nc3ccc4c(c3)OCCO4)n(C)c(=O)c2S1 (configuration not stated)	5.0	0	0	0	0	0	0
COc1ccc(CSC2=C(C#N)C(=O)NC3(CCCCC3)S2)cc1	0	0	-	-	-	-	-
CC(C)(C)c1cccc(N/C(=C\C(=O)c2ccccc2)c2ccccc2)c1	0	-	-	-	-	-	-
CCc1sc(C(=O)Nc2nc(-c3ccccn3)cs2)cc1C	-	0	-	-	-	-	-
Cc1cc(C(=O)N/N=C/c2c(C)n(C)c3ccccc23)n[nH]1	6.9	0	0	0	0	0	0
Cn1c(=O)[nH]c(Nc2ccccc2)c([N+](=O)[O-])c1=O	6.4	0	0	0	0	0	0
COc1ccc(NC(=O)NC(=O)c2ccccc2)cc1	0	0	0	0	0	0	-
COc1ccc(-c2nc(C(=O)NCCCN3CCOCC3)cc3c2[nH]c2ccccc23)cc1OC	0	0	0	0	0	0	-
COC(=O)C1=C(C)N(C)C(=NCc2ccc3c(c2)OCO3)NC1c1ccc(Cl)cc1 (configuration not stated)	0	-	-	-	-	-	-
O=C1CN(C(=O)N[C@@H](Cc2ccccc2)C(=O)N[C@@H](C(=O)O)c2ccccc2)c2ccccc2N1	0	0	0	0	0	0	-
CCOC(=O)c1c(NC(=O)COC(=O)C2CC2C)sc(C)c1C (configuration not stated)	0	0	0	0	0	0	-
O=[N+]([O-])c1cccc(/C=N/n2c(C3CCCCC3)n[nH]c2=S)c1	5.0	0	0	0	0	0	13
Cc1cccc2c1N(CCCOc1ccc(C(C)(C)C)cc1)C(=O)C2=O	-	0	0	0	0	0	-
Cc1ccccc1/C=N/n1c(C2CCCCC2)n[nH]c1=S	14	0	0	0	0	0	12
O=C(N/N=C/c1ccc(Br)s1)c1ccccn1	6.0	0	0	0	0	0	7.0
CS(=O)(=O)c1ccc(-c2csc(C(O)(c3ccccc3)C(F)(F)F)n2)cc1 (configuration not stated)	0	0	-	-	-	-	-
COC(=O)c1ccc(OCC(=O)c2ccc(O)cc2O)cc1	5.0	0	0	0	0	0	0
